HT1080-NT tox: kills 2HG-producing HT-1080-NT fibrosarcoma cells. HT-1080-NT fibrosarcoma viability, CellTiter-Glo ATP luminescence, 48 h. Potency, µM (doses to about 46.1 µM), most hits filed as cytotoxic. 360,000 tested, 1.6% active. AID 686970;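 note: NT is the 2HG producing partner of a matched IDH1 knockdown line; nearly all actives have a fitted effect of over 55% in size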
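Viability by CellTiter-Glo luminescence after 48 h compound exposure at 37C of HT-1080-NT cells (750/well, RPMI, 5% FBS). % activity scaled between DMSO wells and medium-only wells, then curve-fitted and categorized by curve class.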
HT1080 IDH1KD tx: toxicity to HT-1080 IDH1 knockdown cells (counter line). HT-1080 IDH1 knockdown viability, ATP luminescence, 48 h. Potency, µM (top dose mostly 46.1 µM), hits mostly cytotoxic. 360,000 tested, 2% active. AID 686971
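IDH1KD HT-1080 cells, 750/well, RPMI + 5% FBS; compound pinned after 2 h settling; 48 h, 37 °C; CellTiter-Glo luminescence; % activity normalised to DMSO and no-cell wells; curves fitted, classed by r2 and efficacy.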
IL1B secr inh: inflammasome signaling inhibition, IL-1 beta readout; THP-1 LPS/ATP IL-1B secretion, AlphaLISA, 16 h; active compounds read low; activity change, % at 57.5 µM; 360,000 tested, 4.7% active; AID 743279; in the data active = activity change below about -50%; inconclusive = mostly about -30% to -49%
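Secreted IL-1B measured by AlphaLISA bead assay after 16 h compound exposure of THP-1 cells; compounds (final up to 57.5 uM) added 1 h before LPS (250 ng/mL) and ATP (1.25 mM) stimulation; lower signal means less secretion.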
TDP1 cell CPT: growth inhibition of DT40 Tdp1-/-;hTDP1 cells with camptothecin (screen for TDP1 inhibitors); chicken DT40 Tdp1-/-;hTDP1 cells + 20 nM CPT, ATP luminescence, 48 h; Potency, µM (series often up to 46.2 µM), hits mostly inhibitors; 420,000 tested, 12% active; AID 686979; note: nearly all actives have a fitted effect of over 55% in size
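Cell growth measured by CellTiter-Glo luminescence after a minimum 48 h, 37 C compound exposure with 20 nM CPT in Tdp1-knockout DT40 cells stably expressing hTDP1, seeded 400/well; qHTS titration format.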
TDP1 cell noCPT: qHTS for Inhibitors of human tyrosyl-DNA phosphodiesterase 1 (TDP1): qHTS in cells in absence of CPT; 420,000 tested, 15% active; DT40 Tdp1-/- hTDP1 cells, no CPT, ATP luminescence, 48 h; Potency, µM (top dose mostly 46.2 µM), usual class: inhibitors; AID 686978, 2013; note: nearly all actives have a fitted effect of over 55% in size
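Chicken DT40 Tdp1-/- cells stably complemented with human TDP1 were seeded at 400 cells/well with DMSO in place of 20 nM camptothecin. After compound pinning, cells grew at least 48 hr at 37 °C; viability read by CellTiter-Glo luminescence.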
Numbers stand for hits; ! = a repeat was not active; [ ] = remark or other dose. A selection: hits, their analogues and other compounds. The true share with any hit is near 19%. Unless noted, calls come from the whole dose curve; as a rule, active = well fitted curve in the direction sought with a large enough effect; inconclusive = small, poorly fitted or top-dose-only effect, or another doubt; inactive = no such curve, though single readings can be large; an effect the other way counts as inactive or inconclusive.

What do the screens show for `Cc1cc(Oc2ccccc2)nc(SCC(=O)Nc2ccc(Cl)c(Cl)c2)n1`?
HT1080-NT tox: inactive; HT1080 IDH1KD tx: inactive; IL1B secr inh: inactive; TDP1 cell CPT: inconclusive; TDP1 cell noCPT: 18µM

How did CCc1cc(-c2n[nH]c(C)c2-c2nc3ccccc3n2C)c(O)cc1O do in these assays?
HT1080-NT tox: inconclusive; HT1080 IDH1KD tx: inconclusive; IL1B secr inh: inconclusive; TDP1 cell CPT: inconclusive; TDP1 cell noCPT: 18.4µM

What do the screens show for `CN1C(=O)NC(c2cccc(F)c2)C2=C1CC(C)(C)CC2=O` (configuration not stated)?
HT1080-NT tox: inactive; HT1080 IDH1KD tx: inactive; IL1B secr inh: inactive; TDP1 cell CPT: inactive; TDP1 cell noCPT: inactive

What do the screens show for `CCCNC(=O)C1(C)CCN(C(=O)c2cc(C)nn2C(C)(C)C)C1` (configuration not stated)?
HT1080-NT tox: inactive; HT1080 IDH1KD tx: inactive; IL1B secr inh: inactive; TDP1 cell CPT: inactive; TDP1 cell noCPT: inactive

What do the screens show for `CCOC(=O)CCCCCC(=O)Nc1ccc2c(c1)C(=O)N([C@H](C)CO)C[C@@H](C)[C@@H](CN(C)C(=O)CCC(F)(F)F)OCCCC[C@H](C)O2`?
HT1080-NT tox: inactive; HT1080 IDH1KD tx: inactive; IL1B secr inh: inactive; TDP1 cell CPT: inconclusive; TDP1 cell noCPT: inactive

How did CCC(C)N(C)C(=O)c1cc2ccccc2c(-c2ccccc2Cl)n1 (configuration not stated) do in these assays?
HT1080-NT tox: inactive; HT1080 IDH1KD tx: inactive; IL1B secr inh: inactive; TDP1 cell CPT: inconclusive; TDP1 cell noCPT: inconclusive

Results for CC1(C(=O)Nc2cccc3cccnc23)CCN1C(=O)Cc1ccc(Cl)cc1Cl (configuration not stated) ?
HT1080-NT tox: inactive; HT1080 IDH1KD tx: inactive; IL1B secr inh: inactive; TDP1 cell CPT: 20.6µM; TDP1 cell noCPT: 20.6µM

Results for CCOC(=O)c1ccc(NC(=O)c2ccc3c(c2)c(C)c(C)n3Cc2ccc(F)cc2)cc1 ?
TDP1 cell CPT: 9.2µM; TDP1 cell noCPT: 8.2µM

What do the screens show for `COc1ccc(C)cc1NC(=O)C1CCCN(S(=O)(=O)c2ccc3c(c2)oc(=O)n3C)C1` (configuration not stated)?
TDP1 cell CPT: inactive; TDP1 cell noCPT: inconclusive

How did Cc1cc(-c2nnc(SCC(=O)NC3CC3)n2C(C)C)cs1 do in these assays?
HT1080-NT tox: inactive; HT1080 IDH1KD tx: inactive; IL1B secr inh: inactive; TDP1 cell CPT: inactive; TDP1 cell noCPT: inactive

Results for CN1/C(=C\C=N\O)C(C)(C)c2ccccc21 ?
HT1080-NT tox: inactive; HT1080 IDH1KD tx: inactive; IL1B secr inh: inactive; TDP1 cell CPT: inactive; TDP1 cell noCPT: inactive

How did Cn1c(=O)c2c(ncn2CCOc2cccc(Br)c2)n(C)c1=O do in these assays?
HT1080-NT tox: inconclusive; HT1080 IDH1KD tx: inactive; IL1B secr inh: inactive; TDP1 cell CPT: 8.2µM; TDP1 cell noCPT: 9.2µM

Results for Cc1cc(C)n(CC(O)COc2ccc(Cl)cc2Cl)n1 (configuration not stated) ?
HT1080-NT tox: inactive; HT1080 IDH1KD tx: inactive; IL1B secr inh: -52; TDP1 cell CPT: inconclusive; TDP1 cell noCPT: 21µM

How did CC(C)C[C@@H](CO)N(Cc1ccccc1)S(=O)(=O)N(Cc1ccccc1)[C@@H](CO)CC(C)C do in these assays?
HT1080-NT tox: inconclusive; HT1080 IDH1KD tx: inconclusive; IL1B secr inh: -63; TDP1 cell CPT: 16µM!; TDP1 cell noCPT: 18µM

What do the screens show for `CCC(Sc1nc(-c2ccccc2)c(-c2ccccc2)[nH]1)C(=O)O` (configuration not stated)?
HT1080-NT tox: inactive; HT1080 IDH1KD tx: inactive; IL1B secr inh: inactive; TDP1 cell CPT: inactive; TDP1 cell noCPT: inactive

How did Cc1ccc(C(=O)NNC(=O)c2ccc(NS(=O)(=O)c3cccs3)cc2)o1 do in these assays?
HT1080-NT tox: inactive[9.24 µM]; HT1080 IDH1KD tx: inactive; IL1B secr inh: inactive; TDP1 cell CPT: inactive; TDP1 cell noCPT: inactive

Results for CCC1CCCCN1S(=O)(=O)c1ccc(NC(=O)C2CCN(C(=O)c3ccco3)CC2)cc1 (configuration not stated) ?
HT1080-NT tox: inconclusive; HT1080 IDH1KD tx: inactive; IL1B secr inh: inactive; TDP1 cell CPT: inactive; TDP1 cell noCPT: inconclusive

Results for c1ccc(C2CNCCc3ccccc32)cc1 (configuration not stated) ?
HT1080-NT tox: inactive; HT1080 IDH1KD tx: inactive; IL1B secr inh: inactive; TDP1 cell CPT: inconclusive; TDP1 cell noCPT: inactive

How did Cc1ccc(NC(=S)Nc2ccc(C(C)C)cc2)cc1S(=O)(=O)N1CCCCCC1 do in these assays?
HT1080-NT tox: inconclusive; HT1080 IDH1KD tx: 20.6µM; IL1B secr inh: -88.9; TDP1 cell CPT: 23.1µM; TDP1 cell noCPT: 16.4µM

High-throughput results as filed in PubChem BioAssay.
